A selection: hits, their analogues and other compounds. The true share with any hit is near 2.2%.
PLCg1 inh = blocks human PLC-gamma1 enzyme activity; P19174; purified PLC-gamma1, fluorogenic substrate, fluorescence; inhibition, % at 12.2 µM; 370,000 compounds, 0.84% hits
Rce1 inh = blocks yeast Ras-converting enzyme. 290,000 compounds, 0.27% hits. Q03530. yeast membranes, quenched prenylated peptide cleavage fluorescence. calls only;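 active means fall in fluorescence gain of 50% or more versus controls, with final raw signal at or below 3038400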;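 further: plate controls were neutral control wells for no effect and wells lacking membranes for full effect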
Target sequence (Q03530 whole entry, looked up): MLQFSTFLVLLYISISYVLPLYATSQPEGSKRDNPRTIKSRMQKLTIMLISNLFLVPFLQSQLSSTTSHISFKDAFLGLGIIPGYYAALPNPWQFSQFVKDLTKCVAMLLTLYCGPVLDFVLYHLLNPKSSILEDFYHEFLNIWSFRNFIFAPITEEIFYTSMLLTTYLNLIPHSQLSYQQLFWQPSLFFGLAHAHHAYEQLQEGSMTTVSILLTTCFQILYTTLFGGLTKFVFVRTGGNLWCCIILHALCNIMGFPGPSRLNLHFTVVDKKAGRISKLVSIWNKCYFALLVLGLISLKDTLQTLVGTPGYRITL
GC-A act = GC-A (human) enzyme activation. HEK293 GC-A cells, cGMP TR-FRET, EC30 ANP; 0% at EC30 ANP, 100% saturating ANP. P16066. AID 1671463. activation, % at 10 µM. 370,000 compounds, 0.14% hits; in the data active means activation above about 40%
PLC-beta3 inh = blocks human PLC-beta3 enzyme activity; inhibition, % at 12.2 µM; Purified PLC-beta3, fluorogenic substrate, fluorescence; 370,000 compounds, 0.18% hits; AID 720704; in the data active means inhibition above about 11%;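 further: 0% = median of compound wells on plate and 100% = full blocker control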
GC-B act = GC-B (human) receptor activation; HEK293-GC-B cells, CNP EC30, cGMP TR-FRET; 0% at EC30 CNP, 100% saturating CNP; activation, % at 10 µM; 370,000 compounds, 0.11% hits; AID 1920062;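 active means activation at 10 µM reaching about 35% in either raw or pattern-adjusted values, limit read from the data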
PfM18AAP inh = PfM18AAP enzyme inhibition; recombinant PfM18AAP, H-Glu-NHMec fluorogenic cleavage; inhibition, % at 7.35 µM; 290,000 compounds, 1.2% hits; AID 1822;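 active means inhibition above the campaign mean inhibition over all tested compounds plus 3 SD, cut at about 28% in these data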;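 further: 0% = plate median of test compound wells and 100% = 2 mM ZnCl2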
PLCgamma1 ctr = inhibits human PLC-gamma1 in PLC-beta3 counter-screen; inhibition, % at 12.3 µM; 3,300 compounds, 3.1% hits; purified PLC-gamma1, fluorogenic substrate, fluorescence; shares compounds with PLCg1 inh
PLCb3 confirm = confirmation of human PLC-beta3 inhibitors; purified PLC-beta3, fluorogenic substrate fluorescence; shares compounds with PLCg1 inh; AID 743261; 3,300 compounds, 1% hits; inhibition, % at 12.3 µM; in the data active means inhibition above about 11%
Active calls of the source: *; i = inactive; nt = no result given. Unless noted, no stated cut-off is given here; in the data, active means inhibition above about 9.5%; inactive means the rest.

SMILES	PLCg1 inh	Rce1 inh	GC-A act	PLC-beta3 inh	GC-B act	PfM18AAP inh	PLCgamma1 ctr	PLCb3 confirm
O=C(OCCN1CCN(C2CN(Cc3cn(Cc4cccc(F)c4)nn3)S(=O)(=O)C2)CC1)c1cc2ccccc2o1 (stereo not drawn)	1	nt	2	2	1	nt	nt	nt
Cc1cccc(-n2cc(CN(C)Cc3nccn3C)c(-c3cccc(F)c3)n2)c1	11*	i	-7	4	-5	0	-4	-1
Cc1nc(NCCOc2ccccc2)sc1C(=O)Nc1ccccc1	12*	i	-8	6	-6	-2	1	0
Cc1cccc(Nc2nc(N)c([N+](=O)[O-])c(NCc3ccco3)n2)c1	14*	i	20	7	10	3	-2	-15
CC1Cn2c(CCc3ccccc3)nnc2S1 (stereo not drawn)	0	i	-3	-2	6	9	nt	nt
CCc1ccc(-n2c(Cc3ccccc3)n[nH]c2=S)cc1	2	i	0	-6	-10	10	nt	nt
Nc1[nH]c(C(=O)c2ccccc2)c(-c2ccc(Cl)cc2Cl)c1C(=O)c1cccs1	-6	nt	-20	-9	2	nt	nt	nt
COc1ccc(CNC2CCC23CCC(C)CC3)cc1 (stereo not drawn)	0	nt	-4	-1	-4	nt	nt	nt
COC(=O)C1CN(C2CCCC2)CCS(=O)(=O)N1Cc1ccc(C(F)(F)F)cc1 (stereo not drawn)	-1	nt	-3	3	-1	nt	nt	nt
O=C(NNC(=O)c1ccc(F)cc1F)c1ccc2c(c1)OCO2	-1	i	2	-6	2	0	nt	nt
O=[N+]([O-])c1cc(Br)c(Nc2ccccc2)c([N+](=O)[O-])c1	7	i	3	-4	8	5	nt	nt
COC(=O)c1cc(C)nc2c1C(=O)C(=O)C=C2N1CCOCC1	14*	i	0	-2	-1	6	49*	11*
CCOc1ccc(NC(=O)CCNC(=O)Cn2cnc3ccccc3c2=O)cc1	9.6*	i	-5	-9	1	0	-1	1
CCCNC(=O)C1(C)CCN(C(=O)c2ccc(C)c(F)c2)C1 (stereo not drawn)	2	nt	3	12*	-1	nt	-2	1
O=C(NC(NC(=S)Nc1ccc(Cl)cc1)C(Cl)(Cl)Cl)c1ccco1 (stereo not drawn)	1	i	4	1	14	-4	nt	nt
CC(=O)CC[C@@H]1CC[C@]2(CCCN(S(C)(=O)=O)C2)O1	5	nt	0	-2	-6	nt	nt	nt
C=CCn1c(-c2cccc([N+](=O)[O-])c2)n[nH]c1=S	2	i	-2	-1	-1	24	nt	nt
COc1ccc(OC)c2sc(NC(=O)C3=COCCO3)nc12	-21	i	-2	-33	-6	2	nt	nt
Cc1cccnc1NC(=O)Nc1cccc(C(F)(F)F)c1	10*	nt	-8	3	1	-1	-5	-5
Cc1cccc(NC(=O)Cn2c(=O)n(CCc3c[nH]c4ccccc34)c(=O)c3cccnc32)c1	11*	i	-3	5	-3	-2	0	1
CC(C)(C)C1CCC(C(=O)Nc2ccccc2)CC1 (stereo not drawn)	11*	i	3	5	2	-1	6	13*
CC(C)(C)c1cc(C(=O)NNC(=O)Nc2ccccc2)n(Cc2ccccc2)n1	12*	nt	-1	11	-1	10	17*	18*
Cc1ccc(/C=C/C(=O)NCc2cccs2)cc1	8	i	2	13*	3	-3	-7	-1
CC(C)C[C@@H]1COc2cc(Br)ccc2S(=O)(=O)N1Cc1cn(Cc2ccc(C(F)(F)F)cc2)nn1	2	nt	5	-14	3	nt	nt	nt
Cc1onc(C(=O)N2CCOCC2)c1[N+](=O)[O-]	-1	i	10	4	6	1	nt	nt
SMILES	PLCg1 inh	Rce1 inh	GC-A act	PLC-beta3 inh	GC-B act	PfM18AAP inh	PLCgamma1 ctr	PLCb3 confirm
O=C(CCc1nc(-c2ccccc2F)no1)NCCc1cccc(F)c1	-1	nt	0	-3	-4	nt	nt	nt
CCN(CC)CC(O)Cn1c2ccccc2c2ccccc21 (stereo not drawn)	12*	i	-5	7	-13	-6	-9	-4
C#CCNC(=O)C[C@H]1C(=O)N(Cc2ccc(OC)cc2)C2=CCCCC[C@@]21C(=O)OC	3	nt	1	0	-1	nt	nt	nt
CN(C)c1ccc(/C=N/NC(=O)c2nonc2N)cc1[N+](=O)[O-]	9.8*	nt	-4	2	-10	6	-3	5
CC(=O)N1CCCN(S(=O)(=O)c2ccc3c(c2)n(C)c(=O)c(=O)n3C)CC1	-9	nt	1	-13	2	nt	nt	nt
CCCC(=O)NC(c1ccco1)c1cc([N+](=O)[O-])c2cccnc2c1O (stereo not drawn)	14*	i	-4	4	4	15	0	-4
COc1cc(/C=N/NC(=S)Nc2cccc(C(=O)O)c2)ccc1O	-37	i	-1	-52	0	20	nt	nt
COc1ccccc1NS(=O)(=O)c1cc(NC(=O)CNC(=O)c2ccccc2)ccc1C	11*	i	-2	4	-3	-8	-7	-4
CC(C)(C)OC(=O)CNC(=O)c1[nH]cnc1C(=O)Nc1ccc(CNC(=O)OC(C)(C)C)cc1	7	i	2	13*	4	nt	-1	-2
COC(=O)c1ccc(CSc2nnc(C)s2)cc1	3	i	5	11*	4	-10	-3	0
Cc1cc(N=O)c(C)cc1O	6	nt	-5	2	4	nt	nt	nt
Cc1ccccc1NS(=O)(=O)c1cc(C(=O)NCc2ccco2)ccc1C	10*	i	-1	3	2	4	3	2
CC(C)(C)c1cc(C(=O)NNC(=O)Nc2cccc(Cl)c2)n(Cc2ccccc2)n1	5	i	0	4	-3	6	nt	nt
CC(=O)c1sc(NC(=O)c2cccc(N3C(=O)CCC3=O)c2)nc1-c1ccccc1	-2	i	32	0	-6	nt	nt	nt
CN1C(=O)[C@@](O)(c2cccn2C)c2cc(Cl)ccc21	0	nt	-4	-2	-1	nt	nt	nt
Cc1c(-c2ccccc2)nc2ccccc2c1C(=O)NCc1cccs1	4	i	1	14*	-1	4	-3	-2
COCCSc1ccccc1C(=O)Nc1nncs1	10*	i	2	4	4	6	-1	1
